# Measured values taken from PubChem BioAssay.
# Values joined by “and” are separate entries in the source; they are usually repeats but may differ in a detail not shown here. Equal entries are not always repeated. Records with an inconclusive call do not appear. More than one record can exist for a structure, and the calls need not agree. Active and inactive are the calls of the source.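 The calls were made as follows, unless noted: active = normalized viability below 100% at a tested concentration; inactive = the rest.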
# Legend:
# [1] = drug combination growth inhibition, ovarian cancer – cell-based, oncology-focused library, rucaparib conditional, profiling panel (AID 1508598); conditions: patient-derived ovarian cancer cells, CellTiter-Glo viability, 144 h, stronger effect = lower value
# [2] = viability loss in pontine glioma line – cell-based, SU-DIPG-XIII, MIPE4.0, CellTiter-Glo, qHTS, dose response (AID 1347061; cut-off not given, nearly all actives have AC50 up to about 37 µM;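 also: cells exposed to compound for 48 hours before readout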); conditions: CellTiter-Glo ATP luminescence
# [3] = viability loss in pontine glioma line – cell-based, JHH-DIPG-1, MIPE4.0, CellTiter-Glo, qHTS, dose response (AID 1347062; cut-off not given, nearly all actives have AC50 up to about 27 µM;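 as to AC50: cells exposed to compound for two days before readout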); conditions: JHH-DIPG-1 viability, CellTiter-Glo ATP luminescence
# [4] = viability loss in pontine glioma line – cell-based, SU-DIPG-XIII, MIPE5.0, CellTiter-Glo, qHTS, dose response (AID 1347064; cut-off not given, nearly all actives have AC50 up to about 23 µM); conditions: CellTiter-Glo ATP luminescence
# [5] = viability loss in pontine glioma line – cell-based, SU-DIPG-XXV, MIPE5.0, CellTiter-Glo, qHTS, dose response (AID 1347065; cut-off not given, nearly all actives have AC50 up to about 26 µM;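 also: cells exposed to compound for 48 hours before ATP readout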); conditions: CellTiter-Glo ATP luminescence
# [6] = growth inhibition of DIPG cells – cell-based, MIPE4.0 library, CellTiter-Glo luminescence, qHTS (AID 1347066; cut-off not given, nearly all actives have AC50 up to about 30 µM;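 also: cells exposed to compound for 48 hours before readout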); conditions: SU-DIPG-VI viability, CellTiter-Glo ATP luminescence
# [7] = growth inhibition of DIPG cells – cell-based, MIPE5.0 library, qHTS (AID 1347068; cut-off not given, nearly all actives have IC50 up to about 30 µM); conditions: SU-DIPG-XXV viability
# [8] = growth inhibition, single agent or in combination, cell-based, chromothripsis tumors, cisplatin or BGB combos (AID 1671449; in the data active = inhibition above about 80%;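 also: cells exposed for 96 hours; 0% = vehicle DMSO and 100% = killing by high DMSO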); conditions: LFS_MB_P medulloblastoma cells
# [9] = growth inhibition, single agent and combos, cell-based, chromothripsis tumors, cisplatin or BGB combos (AID 1671450; in the data active = inhibition above about 80%;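 also: cells exposed to compound for four days; 0% = vehicle DMSO and 100% = cell killing by high DMSO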); conditions: HDN33 neuroblastoma cells, stronger effect = higher value
# [10] = growth inhibition, single agents and combos, ICB984, cell-based, cisplatin or BGB combos, synergistic combos for chromothripsis tumors (AID 1671451; call rule not given here;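 also: cells exposed for 96 hours before readout; 0% = vehicle DMSO and 100% = killing by high DMSO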); conditions: ICB984 medulloblastoma cells, drug combinations, stronger effect = higher value
# [11] = growth inhibition, single agents and combos, HTB85, cell-based, BGB or cisplatin IC20 combos, synergistic combos for chromothripsis tumors (AID 1671453; in the data active = inhibition above about 80%;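 also: cells exposed for 96 hours before readout; 0% = vehicle DMSO and 100% = high DMSO killing control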); conditions: HTB85 osteosarcoma cells, drug combinations, stronger effect = higher value
# [12] = growth inhibition, MDA-MB-436, cell-based, BGB or cisplatin combos, synergistic combos for chromothripsis tumors (AID 1671458; call rule not given here;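 also: cells exposed for 96 hours; 0% = vehicle DMSO and 100% = killing by high DMSO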); conditions: MDA-MB-436 breast carcinoma growth inhibition, drug combinations, stronger effect = higher value
# [13] = BT084 cell growth, single and combined drugs, ICGC_MB145, cisplatin and BGB IC40 combos (AID 1671461; in the data active = inhibition above about 80%;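 also: cells exposed to drugs for 96 hours; 0% = vehicle DMSO and 100% = high DMSO full killing control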); conditions: BT084 medulloblastoma cells, drug combinations, stronger effect = higher value
# [14] = RCMB18 cell growth, single agent and combined, cisplatin and BGB IC40 combos (AID 1671462; in the data active = inhibition above about 80%;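 also: cells exposed to compound for four days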); conditions: RCMB18 medulloblastoma cells, stronger effect = higher value
# [15] = CRL1545 cell growth, single agent and combined, cisplatin and BGB IC20 combos (AID 1671464; in the data active = inhibition above about 80%;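 also: cells exposed to compound for 96 hours before readout; 0% = vehicle DMSO and 100% = high DMSO killing control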); conditions: CRL1545 osteosarcoma cells, stronger effect = higher value
# [16] = JHH-DIPG-1 glioma cell viability, MIPE5.0 library, CellTiter-Glo luminescence, qHTS (AID 1347067; cut-off not given, nearly all actives have AC50 up to about 26 µM;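 also: cells exposed to compound for 48 hours before readout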); conditions: JHH-DIPG-1 glioma viability, CellTiter-Glo ATP luminescence
# [17] = measured here: with BGB IC20 combination, at 0.5 µM
# [18] = measured here: with cisplatin IC20 combination, at 0.5 µM
smiles,measurement,setting,value
Cc1cccc(Nc2nc(-c3ccncc3)cs2)c1,viability,"[1]; at 0.0781 µM, OCI-P5x cells, without rucaparib",101% (inactive)
same,viability,"[1]; at 0.313 µM, OCI-C5x cells, with rucaparib 10 µM, 100% = cells with rucaparib alone",115% (inactive)
same,viability,"[1]; at 0.313 µM, OCI-C5x cells, without rucaparib",106% (inactive)
same,viability,"[1]; at 0.313 µM, OCI-P5x cells, with rucaparib 20 µM, 100% = cells with rucaparib alone",104% (inactive)
same,viability,"[1]; at 0.313 µM, OCI-P5x cells, without rucaparib",95.3% (active)
same,viability,"[1]; at 1.25 µM, OCI-C5x cells, with rucaparib 10 µM, 100% = cells with rucaparib alone",129% (inactive)
same,viability,"[1]; at 1.25 µM, OCI-C5x cells, without rucaparib",115% (inactive)
same,viability,"[1]; at 1.25 µM, OCI-P5x cells, with rucaparib 20 µM, 100% = cells with rucaparib alone",101% (inactive)
same,viability,"[1]; at 1.25 µM, OCI-P5x cells, without rucaparib",98.4% (active)
same,viability,"[1]; at 5 µM, OCI-C5x cells, with rucaparib 10 µM, 100% = cells with rucaparib alone",157% (inactive)
same,viability,"[1]; at 5 µM, OCI-C5x cells, without rucaparib",136% (inactive)
same,viability,"[1]; at 5 µM, OCI-P5x cells, with rucaparib 20 µM, 100% = cells with rucaparib alone",82.2% (active)
same,viability,"[1]; at 5 µM, OCI-P5x cells, without rucaparib",110% (inactive)
Cc1cnc(CNC(=O)c2c(=O)c3ccc(N4CCCN(C)CC4)nc3n3c2sc2ccccc23)cn1,outcome,[2],inactive
same,outcome,[3],inactive
same,outcome,[4],inactive
same,outcome,[5],inactive
same,outcome,[6],inactive
same,outcome,[7],inactive
same,inhibition,"[8]; at 0.5 µM, stronger effect = higher value",-32.6% (inactive) and -19.8% (inactive)
same,inhibition,"[8]; measured here: combination with BGB IC20, at 0.005 µM",-4.81% and -24.5%
same,inhibition,"[8]; measured here: combination with BGB IC40, at 0.005 µM",-1.91% and -28.2%
same,inhibition,"[8]; measured here: combination with BGB IC40, at 0.05 µM",0.537% and -10.1%
same,inhibition,"[8]; measured here: combination with cisplatin, at 0.5 µM, stronger effect = higher value",-27% and -20.6%
same,inhibition,"[8]; measured here: combination with cisplatin, at 5 µM, stronger effect = higher value",126% and 65.2%
same,inhibition,"[9]; BGB combo, at 5 µM",99.9% and 61.4%
same,inhibition,[9]; at 0.5 µM,53.7% (inactive) and 26.5% (inactive)
same,inhibition,"[9]; cisplatin combo, at 5 µM",99.9% and 78%
same,inhibition,[9]; [17],51.6% and 27.6%
same,inhibition,[9]; [18],44.8% and 18.7%
same,inhibition,"[9]; single agent, at 5 µM",99.9% and 80.2%
same,inhibition,"[10]; BGB IC20 combo, at 0.005 µM",94.7% and -37.9%
same,inhibition,"[10]; BGB IC40 combo, at 0.005 µM",92.8% and -33.4%
same,inhibition,"[10]; BGB IC40 combo, at 0.05 µM",102%
same,inhibition,[10]; at 0.5 µM,-35% (inactive) and -18.1% (inactive)
same,inhibition,"[10]; cisplatin combo, at 0.05 µM",102%
same,inhibition,"[10]; cisplatin combo, at 0.5 µM",-48.5% and -27.9%
same,inhibition,"[10]; cisplatin combo, at 5 µM",-21.1% and -37.3%
same,inhibition,"[10]; measured here: 5 uM single agent, at 5 µM",-8.37% and -11.6%
same,inhibition,[11]; at 0.5 µM,6.45% (inactive) and -21.5% (inactive)
same,inhibition,"[11]; measured here: with BGB IC20, at 0.5 µM",2.27% and -44.5%
same,inhibition,"[11]; measured here: with BGB IC20, at 5 µM",100% and 39.1%
same,inhibition,"[11]; measured here: with cisplatin IC20, at 0.5 µM",-0.545% and -23%
same,inhibition,"[11]; measured here: with cisplatin IC20, at 5 µM",99.9% and 26.3%
same,inhibition,"[11]; single agent, at 5 µM",100% and 41.7%
same,inhibition,[12]; at 0.5 µM,29.4% (inactive) and 4.69% (inactive)
same,inhibition,"[12]; measured here: BGB combination, at 0.5 µM",10.6% and -16.3%
same,inhibition,"[12]; measured here: BGB combination, at 5 µM",103% and -17.9%
same,inhibition,"[12]; measured here: cisplatin combination, at 0.5 µM",20.7% and -11.9%
same,inhibition,"[12]; measured here: cisplatin combination, at 5 µM",102% and 14.1%
same,inhibition,[13]; at 0.5 µM,-18.1% (inactive) and -56.2% (inactive)
same,inhibition,"[13]; cisplatin combination, at 0.5 µM",18.1% and -29.3%
same,inhibition,"[13]; cisplatin combination, at 5 µM",108% and 82.2%
same,inhibition,"[13]; measured here: BGB IC40 combination 0.05 uM, at 0.05 µM",77.5% and -15.1%
same,inhibition,"[13]; single agent, at 5 µM",106% and -74.4%
same,inhibition,[14]; at 0.5 µM,85.6% (active) and -19.4% (inactive)
same,inhibition,"[14]; cisplatin combo, at 5 µM",101% and 100%
same,inhibition,"[14]; measured here: BGB IC40 combination, at 0.05 µM",-21.6% and -12.2%
same,inhibition,"[14]; measured here: combination with cisplatin, at 0.5 µM",95.7% and -7.59%
same,inhibition,"[14]; single agent, at 5 µM",101%
same,inhibition,[15]; at 0.5 µM,38.3% (inactive) and -17.2% (inactive)
same,inhibition,[15]; [17],36.7% and -12.7%
same,inhibition,[15]; [18],39% and -19.4%
same,inhibition,"[15]; single agent, at 0.05 µM",2.42% and -7.19%
same,inhibition,"[15]; single agent, at 5 µM",99.9%
OC[C@H](Cc1ccccc1)Nc1nc(Oc2ccc3c(c2)CCC3)nc2c1ncn2Cc1ccc(-c2ccccc2)cc1,outcome,[2],inactive
same,outcome,[3],inactive
same,outcome,[6],inactive
same,outcome,[7],inactive
NC(=O)c1noc([C@H](CCCC2CCCCC2)CC(=O)NO)n1,outcome,[2],inactive
same,AC50,[3],23.5 µM (active)
same,outcome,[6],inactive
same,outcome,[16],inactive
same,outcome,[7],inactive
